# ChEMBL document CHEMBL1961873, “Compounds: GSK PKIS; Assays: Nanosyn kinase panel” (2012)
# “And” between values parts separate entries of the source, which are not always exact repeats. Equal values may be shown once.
# Legend:
# [1] = target: Sphingosine kinase 1 (Homo sapiens) (UniProt Q9NYA1); settings: at 1 µM;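 further: mean SPHK1 inhibition value reported from the GSK PKIS kinase panel screen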
# [2] = target: T1, Sphingosine kinase 2 (Homo sapiens) (UniProt Q9NRA0); settings: at 0.1 µM
# T1 sequence (whole entry): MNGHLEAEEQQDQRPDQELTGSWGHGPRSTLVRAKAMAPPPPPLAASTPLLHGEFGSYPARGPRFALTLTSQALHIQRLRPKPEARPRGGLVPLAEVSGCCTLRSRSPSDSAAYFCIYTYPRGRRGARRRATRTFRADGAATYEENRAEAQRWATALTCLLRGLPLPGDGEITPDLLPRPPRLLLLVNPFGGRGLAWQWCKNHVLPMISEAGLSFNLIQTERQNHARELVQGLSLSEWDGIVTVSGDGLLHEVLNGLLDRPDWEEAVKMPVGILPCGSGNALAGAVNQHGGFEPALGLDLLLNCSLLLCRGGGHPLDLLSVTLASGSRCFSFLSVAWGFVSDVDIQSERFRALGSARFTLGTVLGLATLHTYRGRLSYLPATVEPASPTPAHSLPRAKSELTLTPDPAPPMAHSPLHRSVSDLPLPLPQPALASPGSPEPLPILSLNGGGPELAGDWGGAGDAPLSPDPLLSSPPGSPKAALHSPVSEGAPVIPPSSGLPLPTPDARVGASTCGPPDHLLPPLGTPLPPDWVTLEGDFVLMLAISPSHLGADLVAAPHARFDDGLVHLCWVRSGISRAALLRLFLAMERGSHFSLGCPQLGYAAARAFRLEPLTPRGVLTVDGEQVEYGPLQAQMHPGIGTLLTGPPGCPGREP
# [3] = target: T1, Sphingosine kinase 2 (Homo sapiens); settings: at 1 µM
# [4] = target: Casein kinase II subunit alpha (Homo sapiens) (UniProt P68400); settings: at 0.1 µM
# Chain of Casein kinase II subunit alpha (Homo sapiens) (P68400 whole entry, looked up): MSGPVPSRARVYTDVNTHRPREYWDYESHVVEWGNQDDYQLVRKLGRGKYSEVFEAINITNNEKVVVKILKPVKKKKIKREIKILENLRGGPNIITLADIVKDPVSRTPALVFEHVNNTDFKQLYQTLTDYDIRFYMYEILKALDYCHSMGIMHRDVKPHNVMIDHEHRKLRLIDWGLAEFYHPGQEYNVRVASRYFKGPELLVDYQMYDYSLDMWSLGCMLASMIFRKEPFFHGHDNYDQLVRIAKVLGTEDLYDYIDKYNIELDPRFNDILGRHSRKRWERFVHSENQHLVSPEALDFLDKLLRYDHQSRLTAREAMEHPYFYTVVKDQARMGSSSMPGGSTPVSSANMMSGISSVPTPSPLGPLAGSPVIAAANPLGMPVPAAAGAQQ
# [5] = target: Casein kinase II subunit alpha (Homo sapiens) (UniProt P68400); settings: at 1 µM
# [6] = target: T2, Inhibitor of nuclear factor kappa-B kinase subunit alpha (Homo sapiens) (UniProt O15111); settings: at 0.1 µM
# T2 sequence (whole entry): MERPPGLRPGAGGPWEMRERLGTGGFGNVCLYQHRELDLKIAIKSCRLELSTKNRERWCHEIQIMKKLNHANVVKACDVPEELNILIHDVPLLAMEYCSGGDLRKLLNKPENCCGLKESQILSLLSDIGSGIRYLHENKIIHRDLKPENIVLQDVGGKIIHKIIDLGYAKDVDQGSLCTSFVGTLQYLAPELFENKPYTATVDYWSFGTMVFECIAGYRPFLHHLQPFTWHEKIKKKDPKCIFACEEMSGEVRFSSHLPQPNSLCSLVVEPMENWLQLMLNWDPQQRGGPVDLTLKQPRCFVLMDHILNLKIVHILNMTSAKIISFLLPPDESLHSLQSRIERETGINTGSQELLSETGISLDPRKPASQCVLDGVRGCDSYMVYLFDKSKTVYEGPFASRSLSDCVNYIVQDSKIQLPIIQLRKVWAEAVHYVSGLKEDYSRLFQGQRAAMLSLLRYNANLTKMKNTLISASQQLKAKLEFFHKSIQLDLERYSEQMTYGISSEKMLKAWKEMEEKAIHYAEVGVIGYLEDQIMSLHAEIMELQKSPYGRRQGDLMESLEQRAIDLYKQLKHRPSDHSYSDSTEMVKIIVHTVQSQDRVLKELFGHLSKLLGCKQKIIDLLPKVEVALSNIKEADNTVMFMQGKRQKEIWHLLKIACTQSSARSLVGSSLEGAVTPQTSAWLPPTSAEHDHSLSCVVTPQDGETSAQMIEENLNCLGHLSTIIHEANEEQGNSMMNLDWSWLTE
# [7] = target: T2, Inhibitor of nuclear factor kappa-B kinase subunit alpha (Homo sapiens); settings: at 1 µM
# [8] = target: T3, Inhibitor of nuclear factor kappa-B kinase subunit beta (Homo sapiens) (UniProt O14920); settings: at 0.1 µM
# T3 sequence (whole entry): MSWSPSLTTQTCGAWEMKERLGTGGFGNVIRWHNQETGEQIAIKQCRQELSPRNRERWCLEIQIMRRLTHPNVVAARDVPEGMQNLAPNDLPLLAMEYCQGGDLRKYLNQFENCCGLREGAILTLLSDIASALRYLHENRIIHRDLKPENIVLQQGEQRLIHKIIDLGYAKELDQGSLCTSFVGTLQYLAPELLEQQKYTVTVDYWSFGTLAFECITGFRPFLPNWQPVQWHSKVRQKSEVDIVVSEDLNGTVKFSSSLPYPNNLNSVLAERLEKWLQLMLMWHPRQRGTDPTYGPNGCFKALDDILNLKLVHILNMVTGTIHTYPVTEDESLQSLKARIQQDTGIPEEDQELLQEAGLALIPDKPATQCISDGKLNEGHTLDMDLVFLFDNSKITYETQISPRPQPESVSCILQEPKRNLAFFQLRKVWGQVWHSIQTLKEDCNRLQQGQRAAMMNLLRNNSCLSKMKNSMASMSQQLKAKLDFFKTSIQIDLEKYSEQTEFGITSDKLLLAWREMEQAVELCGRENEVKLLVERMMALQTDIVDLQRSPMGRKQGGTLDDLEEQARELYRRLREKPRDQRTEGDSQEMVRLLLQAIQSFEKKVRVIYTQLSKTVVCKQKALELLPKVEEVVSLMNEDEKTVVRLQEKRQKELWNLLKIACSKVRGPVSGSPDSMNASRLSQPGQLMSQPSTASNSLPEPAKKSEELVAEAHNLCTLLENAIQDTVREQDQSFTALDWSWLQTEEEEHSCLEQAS
# [9] = target: T3, Inhibitor of nuclear factor kappa-B kinase subunit beta (Homo sapiens); settings: at 1 µM
# [10] = target: T4, Inhibitor of nuclear factor kappa-B kinase subunit epsilon (Homo sapiens) (UniProt Q14164); settings: at 0.1 µM;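 further: mean inhibition of IKKε reported, from the GSK PKIS dataset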
# T4 sequence (whole entry): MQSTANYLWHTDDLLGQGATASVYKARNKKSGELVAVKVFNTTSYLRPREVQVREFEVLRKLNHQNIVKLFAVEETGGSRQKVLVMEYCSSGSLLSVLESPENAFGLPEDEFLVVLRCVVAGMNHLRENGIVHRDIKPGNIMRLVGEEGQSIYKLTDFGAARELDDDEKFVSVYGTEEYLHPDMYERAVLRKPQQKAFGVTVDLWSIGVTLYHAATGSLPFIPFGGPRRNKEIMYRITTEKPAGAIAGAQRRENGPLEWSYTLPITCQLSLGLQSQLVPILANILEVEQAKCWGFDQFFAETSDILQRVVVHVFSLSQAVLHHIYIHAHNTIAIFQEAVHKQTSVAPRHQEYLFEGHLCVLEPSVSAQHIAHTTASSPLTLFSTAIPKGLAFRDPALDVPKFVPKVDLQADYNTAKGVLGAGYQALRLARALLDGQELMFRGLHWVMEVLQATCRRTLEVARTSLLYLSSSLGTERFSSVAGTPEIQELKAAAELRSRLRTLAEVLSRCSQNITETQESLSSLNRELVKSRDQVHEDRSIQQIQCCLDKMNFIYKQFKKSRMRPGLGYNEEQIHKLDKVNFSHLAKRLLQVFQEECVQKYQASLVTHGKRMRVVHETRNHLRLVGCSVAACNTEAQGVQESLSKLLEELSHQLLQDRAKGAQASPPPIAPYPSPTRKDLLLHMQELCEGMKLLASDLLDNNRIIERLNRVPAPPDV
# Chain of Sphingosine kinase 1 (Homo sapiens) (Q9NYA1 whole entry): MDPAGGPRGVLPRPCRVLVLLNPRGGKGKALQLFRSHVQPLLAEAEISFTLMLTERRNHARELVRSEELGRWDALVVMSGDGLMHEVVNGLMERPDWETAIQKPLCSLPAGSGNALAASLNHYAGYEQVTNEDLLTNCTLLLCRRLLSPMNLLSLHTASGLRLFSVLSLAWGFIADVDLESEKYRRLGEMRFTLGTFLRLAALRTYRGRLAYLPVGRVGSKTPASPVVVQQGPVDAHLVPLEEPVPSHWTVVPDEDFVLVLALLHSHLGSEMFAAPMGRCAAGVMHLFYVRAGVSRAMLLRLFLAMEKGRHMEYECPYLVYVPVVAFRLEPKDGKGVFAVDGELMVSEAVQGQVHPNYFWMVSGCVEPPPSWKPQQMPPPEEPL
Compound,inhibition [1],inhibition [2],inhibition [3],inhibition [4],inhibition [5],inhibition [6],inhibition [7],inhibition [8],inhibition [9],inhibition [10]
N#Cc1ccc2c(-c3ccnc(NC4CC4)n3)c(-c3ccc(F)cc3)nn2c1,0.88%,-0.39%,0.05%,2.7%,1.8%,3.97%,-0.5%,2.19%,0.5%,1.8%
NS(=O)(=O)c1ccc(N/N=C2\C(=O)Nc3cccc(CCc4ccncc4)c32)cc1,3.16%,0%,-4.51%,5.35%,2.3%,-0.34%,1.3%,0.73%,-2.12%,-0.26%
COc1cc2c(cc1Nc1nc(Nc3cccc(F)c3C(N)=O)c3cc[nH]c3n1)N(C(=O)CN1CCN(C(C)C)CC1)CC2,1.21%,-0.45%,-0.67%,6.72%,10.1%,2.84%,4.05%,5.51%,1.47%,3.12%
O=C1Nc2ccccc2/C1=C1\CCc2cc(O)ccc21,-8.14%,-0.36%,-2.47%,3.18%,9.1%,13%,5.45%,5.41%,5.64%,6.27%
CN1CCN(Cc2ccc(-c3cc4ncnc(Nc5ccc(OCc6cccc(F)c6)c(Cl)c5)c4s3)o2)CC1,3.16% and -4.57%,0.42% and -0.46%,2.36% and -0.62%,12.7% and 7.35%,3.7% and 10.5%,4.53% and 11.4%,2.93% and 6.95%,2.82% and 5.97%,3.27% and 6.18%,3.75% and 4.88%
O=C(O[C@H]1CN[C@H](C#Cc2cc3ncnc(Nc4ccc5c(cnn5Cc5ccccc5)c4)c3s2)C1)N1CCOCC1,-0.72%,0.71%,-0.03%,-2.6%,1.05%,1.12%,-2.78%,-1.3%,-0.9%,-7.28%
COc1ccc(Nc2ncc(-c3ccccc3)o2)cc1OC,2.47%,-0.42%,-0.4%,1.03%,6.83%,5.31%,3.86%,3.33%,4.83%,2.76%
CS(=O)(=O)CCNCc1ccoc1-c1ccc2ncnc(Nc3ccc(OCc4ccccc4)cc3)c2c1,5.32%,1.37%,1.07%,2.14%,1.94%,1.95%,8.23%,-1.24%,0.42%,-0.44%
N#Cc1cccc(Nc2ncc(-c3ccccc3)o2)c1,-2.86%,0.09%,-1.96%,2.39%,11.7%,5.02%,3.79%,3.29%,5.96%,5.55%
FC(F)(F)CNc1nccc(-c2cnn3ncccc23)n1,-0.16%,-1.21%,-4.21%,9.47%,3.8%,1.92%,9.86%,4.92%,5.42%,6.69%
